The values that follow come from PubChem BioAssay (NCATS).

Each structure is given as a SMILES string. Values without a mark were called inactive. The call rests on the fitted dose curve; in most records, active means well fitted curve in the direction sought with a large enough effect; inconclusive means small, poorly fitted or top-dose-only effect, or another doubt; inactive means no such curve, though single readings can be large or run the other way.

This assay is described as follows: Validation qHTS assay for inhibitors of Activation Induced Cytidine Deaminase (AID): UDG Counterscreen signal (AID 1347427). Further: 0% is about no effect. As to conditions: biochemical UDG counterscreen, fluorescence signal; series mostly up to 115 µM; activity, negative = inhibition: at the top concentration. The text has this: Assay Provider (PI) Patricia Gearhart Ph.D.
National Institute on Aging
National Institute of Health (NIH), Bethesda, MD
Assay Provider (PI) Rahul Kohli Ph.D.
Perelman School of Medicine
University of Pennsylvania, Philadelphia, PA
Activation-Induced Deaminase (AID) is a cytosine deaminase which converts cytosine into uracil within stretches of ssDNA. The presence of uracil in DNA initiates a cascade of mutagenic DNA repair to introduce point mutations and DNA double strand breaks. Specific targeting of AID to the immunoglobulin heavy chain loci (Igh) promotes mutagenesis in the antibody variable region for somatic hypermutation (SHM) or switch regions leading to class switch recombination (CSR). However, AID also plays a role in accumulating unnecessary mutations across the genome. Mis-targeting of AID results in the initiation of tumor development and leads to greater drug resistance among cancer cells when continually expressed. To identify an AID inhibitor, a small molecule library will be screened in collaboration with NCATS core facility at NIH. To confirm biological function, inhibitors will be examined in an in vitro murine B-cell activation assay and subsequent secondary validation screens. Top molecules will be further screened to identify inhibitory efficacy against a wild type primary splenocytes assay. Using these approaches, we hope to identify a small molecule with great efficacy and low toxicity for use as a molecular probe to further characterize AID's intricacies, or even as a therapeutic.
A FRET based analysis of cytosine deamination, was developed to identify potential inhibitors of AID catalytic activity. This screen has two signal output, Read 1 evaluates the AID inhibition response. The second readout (Read 2) evaluates UDG response and is uses as a counterscreen to exclude false positive inhibitors. Inhibition in AID and inactivity in the UDG signal is the desired outcome for this assay.
SEQUENCE No. (e.g., 1, 2, 3, etc.); […] (e.g., Cells, Incubation, Reagent, etc.); VALUE; DESCRIPTION
1a; Reagent; 3 uL; [4/3x] 1 uM AID/2.67 U/mL UDG
1b; Reagent; 3 uL; 2 U/mL UDG
1c; Reagent; 3 uL; 1 uM AID
2a; Compound; 46 nL; Follow-up plates (0.64 uM - 10 mM)
2b; Control; 46 nL; ATA ([…] - 10 mM)
3; Time; 10 min; incubation at room temperature
5; Time; 4 hr; incubation at room temperature
6; Reagent; 4 uL; [2x] 250 mM NaOH
7; Time; 15 sec; centrifuge at 1000 rpm
8; Time; 30 min; incubation at room temperature
9a; Detection; fluorescence (Read 1: AID); EnVision (PerkinElmer) plate reader, 540 excitation and 590 emission filters
9b; Detection; fluorescence (Read 2: UDG); EnVision (PerkinElmer) plate reader, 560 excitation and 665 emission filters
NOTES (numbers refer to sequence above)
1a; Reagents were dispensed in a medium-binding black solid-bottom Greiner plates (789176F) using a BioRptr liquid dispenser. Dispense 3 uL of [4/3x] 1 uM AID (provided by Kohli lab) and [4/3x] 2 U/mL UDG (NEB M0280L) into columns 1, 2, 5 to 48.
1b; Dispense 3 uL of [4/3x] 2 U/mL UDG into column 3.
1c; Dispense 3 uL of [4/3x] 1 uM AID into column 4.
2b; 10 mM Aurintricarboxylic Acid (Sigma A1895) (ATA, 8-point, n = 2, 1:2.5 dilution in column 2) double pin-transferred (Dip Factor = 2) using the Kalypsys (Wako USA) pintool equipped with a 1536 pinhead for a [final] range of 186 nM - 114 uM.
3; Room temperature incubation.
4; Dispense 1 uL of substrate mixture from the Kohli lab [4x] […] DJC20 and [4x] 250 nM DJC23 into columns 1 to 48 .
5; Room temperature incubation.
6; Dispense 4 uL of substrate mixture [2x] 250 mM NaOH into columns 1 to 48.
7; Centrifugation step to remove bubbles.
8; Room temperature incubation
9a; Fluorescence signal (column label AID) was read using the EnVision plate reader. Excitation filter = 540(8) nm, barcode = 311; Emission filter = 590(20) nm, barcode = 217; Mirror = D555, barcode = 405.
9b; Fluorescence signal (column label UDG) was read using the EnVision plate reader. […]
A general note: In qHTS, concentration-response curves come from the screen itself.
Take `C[C@H](Cc1ccccc1)Nc1ncnc2c1ncn2[C@@H]1O[C@H](CO)[C@@H](O)[C@H]1O`: the “activity, negative = inhibition” value is -8.76%.

Turning to `Oc1cc2c(c(Cl)c1O)CCNCC2c1ccccc1` (configuration not stated), the “activity, negative = inhibition” value is -0.892%. For the molecule `C1CCC(N=C(NC23CC4CC(CC(C4)C2)C3)N2CCOCC2)CC1`, the “activity, negative = inhibition” value was 12.7%.

As to `O=C1c2ccccc2C(=O)c2c(NCCc3ccc(O)cc3)ccc(NCCc3ccc(O)cc3)c21`, the “activity, negative = inhibition” value is -10.9%.

With `O=Nc1c(-c2c(O)[nH]c3ccccc23)[nH]c2ccccc12`, the “activity, negative = inhibition” value is 6.84%.

For the molecule `N#C/C(=C\c1ccc(O)c(O)c1)C(=O)Nc1ccccc1`, the “activity, negative = inhibition” value is 16.1%. Turning to `CCc1ccc(/C=C2/SC(=S)NC2=O)cc1`, the “activity, negative = inhibition” value was 11.1%. `Nc1c(S(=O)(=O)O)cc(Nc2ccc(Nc3nc(Cl)nc(Nc4ccc(S(=O)(=O)O)cc4)n3)c(S(=O)(=O)O)c2)c2c1C(=O)c1ccccc1C2=O`: the “activity, negative = inhibition” value is -16.6%. As for `Cc1cccc(/C=C/c2ccccc2)n1`, the figure is 0.264%; as for `CN1C2CCCC1CC(NC(=O)c1nn(C)c3ccccc13)C2` (configuration not stated), 4.51%; as for `CC[N+](CC)(CC)CC`, 6.55%. With `S=C(Nc1ccccc1)Nc1nccs1`, the “activity, negative = inhibition” value was 4.21%.
